PKM2 inh = inhibitors of human pyruvate kinase M2; P14618; purified PKM2, ATP generation, Kinase-Glo luminescence; Potency, µM (top dose mostly 57.5 µM), for inactives: at the highest dose activity change, negative = inhibition, hits mostly inhibitors; hit rate 0.058% among 260,000; AID 1634; active = well fitted inhibition curve with a large enough effect; note: nearly all actives have a fitted effect of over 60% in size
Target sequence (P14618 whole entry, looked up): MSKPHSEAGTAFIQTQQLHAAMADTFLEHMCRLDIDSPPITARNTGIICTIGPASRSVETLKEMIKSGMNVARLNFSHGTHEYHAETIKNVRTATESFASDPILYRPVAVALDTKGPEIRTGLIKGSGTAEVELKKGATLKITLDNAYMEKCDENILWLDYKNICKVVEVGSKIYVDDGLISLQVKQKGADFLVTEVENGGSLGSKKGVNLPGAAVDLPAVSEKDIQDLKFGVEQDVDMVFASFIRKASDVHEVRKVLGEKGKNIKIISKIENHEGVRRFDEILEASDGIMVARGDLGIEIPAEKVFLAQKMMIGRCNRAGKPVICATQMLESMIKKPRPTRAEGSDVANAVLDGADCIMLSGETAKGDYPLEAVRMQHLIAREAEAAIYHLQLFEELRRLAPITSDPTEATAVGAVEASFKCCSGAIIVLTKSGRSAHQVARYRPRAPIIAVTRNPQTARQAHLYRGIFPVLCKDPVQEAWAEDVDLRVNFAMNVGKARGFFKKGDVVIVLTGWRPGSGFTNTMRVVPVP
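Coupled luciferase luminescence (Kinase-Glo) detects ATP generated from 0.1 mM ADP and 0.5 mM PEP in imidazole buffer pH 7.2 with KCl, MgCl2; 1 h at room temperature. Enzyme at intermediate activity; normalized to uninhibited and no-enzyme controls.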
* marks the source's active call; other numbers are inactive results. The entries come from a sample that favours hits as a whole. Potency is the fitted concentration of half-maximal effect.

SMILES	PKM2 inh
C#CCNC(=O)C1=C[C@@H](c2csc3ccccc23)C[C@@H](OCc2ccc(CO)cc2)O1	35.9%
Clc1ccccc1Nc1nnc(-c2ccncc2)s1	12.6µM*
CC(NC(=O)COC(=O)c1ccc(N(C)C)cc1)c1ccccc1 (stereo unspecified)	45.8%
Cc1cc(C)cc(NC(=O)Nc2ccc(N3CCCCC3)cc2)c1	45.5%
O=C(OCc1ccc(Cl)cc1Cl)c1cccnc1Cl	43.6%
COC(=O)[C@@]1(Cc2ccc(OC)cc2)[C@H]2c3cc(C(=O)N(C)C)n(Cc4ccc(C)o4)c3C[C@H]2CN1C(=O)c1ccccc1	89.2%
CN(C)CCNC(=O)c1c(CSc2ccccc2)noc1C(=O)NCc1ccccc1	2.5%
CC(Sc1ccc([N+](=O)[O-])cn1)C(=O)Nc1nccs1 (stereo unspecified)	101.7%
COc1cccc(CSc2nc3ccncc3[nH]2)c1	14.1µM*
COc1cc(OC)c(NC(=O)CCc2nc(-c3cccs3)no2)cc1Cl	42.3%
CS(=O)(=O)Nc1ccc(C(=O)NCc2ccc3c(c2)OCO3)cc1	50.6%
Nn1cnc2scc(-c3ccco3)c2c1=O	39.3%
O=C1N(CCCl)c2ccc(Br)cc2C12OCCO2	55.7%
C(=N\Nc1nc2ccccc2[nH]1)/c1ccccn1	14.1µM*
O=C(Nc1ccccn1)c1cc2ccccc2o1	12.6µM*
O=C(COc1ccc(S(=O)(=O)N2CCOCC2)cc1Cl)NCC1CCCO1 (stereo unspecified)	33.5%
Cc1ccc(S(=O)(=O)N2CCCN(S(=O)(=O)c3ccc4ccccc4c3)CC2)cc1	90.7%
N#Cc1ccc(NC(=S)NCCN2CCOCC2)cc1	128.8%
Cc1ccc(-c2nc(-c3ccccn3)no2)cc1	10µM*
Cc1ccc(/C=C2/NC(=O)N(c3ccccc3)C2=O)o1	55.5%
COc1ccc(S(=O)(=O)/N=C2/C=CC(=O)C(C)=C2C)cc1	38.5%
O=C(Nc1ccc(N2CCCCC2)cc1)c1ccccn1	15.8µM*
CCn1c(C)nc2cc(-c3nc4n(n3)Cc3ccccc3-4)ccc21	15.8µM*
Cc1ccc(/C=N/N(Cc2ccccc2)c2ccccc2)o1	64.3%
COc1ccc(-n2c(=O)c3c4c(sc3n(CC(N)=O)c2=O)CCCCC4)cc1	-1.1%
SMILES	PKM2 inh
COc1ccc(S(=O)(=O)N2CCN=C2SCc2cccnc2)cc1	56.1%
CS(=O)(=O)c1sc(C#N)c2c1C(=O)CC(c1ccccc1)C2 (stereo unspecified)	35.2%
Cc1ccsc1/C=C1\CCc2ccccc2C1=O	25.1µM*
CCN(CC)S(=O)(=O)c1cccc(C(=O)N/N=C/c2ccccn2)c1	1.6%
Cn1c(NCc2c[nH]c3ccccc23)nc2ccccc21	53.4%
Cc1cccc2cc(C#N)c(NCCNS(=O)(=O)c3ccc4c(c3)OCCO4)nc12	31.6%
N/C(=N\OC(=O)CCCN1C(=O)c2ccccc2C1=O)c1ccccn1	55.2%
O=C(N/N=C/c1ccncc1)c1cc([N+](=O)[O-])cc([N+](=O)[O-])c1O	31.3%
CC(=O)c1cc2c(cc1NC(=O)CSc1nc3ccccc3[nH]1)OCO2	32.0%
C(=N\n1cnnc1)/c1ccccn1	-9.3%
Cc1ccc(N=Cc2c(C)[nH]n(-c3nc4ccccc4[nH]3)c2=O)cc1	10µM*
COc1ccc2nc(C)cc(Nc3ccc(C)cc3)c2c1	-1.4%
CCOc1cc(/C=N/Nc2nc(-c3cccs3)c(NC(C)=O)s2)ccc1O	52.8%
COc1ccc(S(=O)(=O)c2ccc(OC)cc2)cc1	45.2%
C/C=C\C=C/C(=O)Nc1cccc(C2=NOC3(C2)C[C@H](C(N)=O)N(C(=O)c2ccc(OC)cc2)C3)c1 (stereo partly specified)	60.1%
CSc1c(-c2ccccn2)c(N)nn1C(=O)C1CCC1	57.1%
CN(C)c1ccc(CNS(=O)(=O)c2ccc3c(c2)C(C)(C)C(=O)N3C)cc1	49.2%
Cc1cc2c(cc1S(=O)(=O)CCC(=O)N(C)C1CCCCC1)OCC(=O)N2	33.3%
C=CCN1CCc2c(cc(O)c(O)c2Cl)C(c2cccc(C)c2)C1 (stereo unspecified)	33.1%
COc1cccc(/C=N/Nc2nccnc2Cl)c1O	14.1µM*
Clc1nccnc1N/N=C/c1ccc(Br)cc1	14.1µM*
Cc1cc2c(cc1S(=O)(=O)Nc1cccc(C)c1C)n(C)c(=O)c(=O)n2C	87.3%
O=C(NC1CC1)C1=C[C@@H](c2csc3ccccc23)C[C@@H](OCCCCO)O1	91.0%
O=C(Nc1ccc2c(c1)C(=O)NC2=O)c1cc(Cl)ccc1Cl	-0.7%
CS(=O)(=O)Nc1ccc(C2=NN(C(=O)c3ccco3)C(c3ccccc3F)C2)cc1 (stereo unspecified)	118.5%
SMILES	PKM2 inh
CCCCCCS(=O)Cc1ccccc1 (stereo unspecified)	-7.6%
Cc1c(C(=O)NCCN2C(=O)S/C(=C\c3cccnc3)C2=O)cccc1[N+](=O)[O-]	31.5%
O=C(c1ccc(Cn2cc(Cl)c([N+](=O)[O-])n2)cc1)N1CCN(Cc2ccccc2)CC1	38.1%
COc1ccc(N2Cc3ccccc3C2=O)cc1	14.1µM*
CCS(=O)(=O)N1Cc2ccccc2CC1C(=O)Nc1nc2ccccc2[nH]1 (stereo unspecified)	35.6%
O=C(NCc1nnc2c(C(F)(F)F)cc(Cl)cn12)c1ccco1	64.2%
CCN1C(=O)/C(=C/c2ccc(C)o2)N(C)C1=S	37.6%
O=C(CN1CCSC1=NCc1ccccc1)c1ccc(Cl)cc1	36.5%
CC1S/C(=N/N=C/c2ccco2)N(Cc2ccccc2)C1=O (stereo unspecified)	93.2%

Screens from PubChem BioAssay.
